Measurements reported in the supplement of paper PMC6555819.

test system: VDR:RXRa (NR concentration 270 nM, RXRa partner concentration 90 nM); test: PBM binding z-score (relative to random genomic background probes); higher = stronger binding; sequences stand for … in GC…GCGATTGACAGCGTAGAATGAAGG
Experimental: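 Protein-binding microarray (Agilent 4x180K custom design, double-stranded 60-nt probes: 5' GC cap, 34-nt variable region, 24-nt constant primer region; full probe sequence given). Purified or IVT nuclear receptor:RXRα heterodimers (3:1 NR:RXRα, mostly 270:90 nM) or homodimers were incubated for 1 h in PBS with 2% milk and no ligand, then detected with Alexa488 antibodies. Fluorescence from o1-orientation probes (~5 replicates averaged) was converted to z-scores against 500 random hg19 background probes. Variable regions are seed direct-repeat (DR0–DR5) sites, all their single-nucleotide variants and half-site ablations.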

| Sequence | PBM binding z-score |
| --- | --- |
| ACTTACGGGTCGACGAGGTTATAGCACGCGTATA | 6.05 |
| TCTGCTAGGTCAACGATGGTGAGCTAATCTGCTA | 1.15 |
| CCTTACGGGTCACTGACTGGTTATAGCATTTGGA | 3.11 |
| CCTTACGGATCACTCCAGGTTATAGCATCGGAGT | 0.59 |
| ATCTCTAGGTGACCAAGTTCAGTGAATGCCGAAC | 4.77 |
| TCTTGTAGATCAATAGAGGTTAATAAAGTGCGCT | 1.84 |
| TCGAGTATGTTACCAATGGGGCATTCAGCTTTCT | -0.0704 |
| AGAATGAGGATAAGATCAGGGAAACAGAATACAT | -0.0497 |
| CGTCCAAGGTAAAAGGTCAGTGAAGAGATGACGG | 2.93 |
| TAGCCTAGGTAATGGGCCAGTATACCACGCGAAC | -0.466 |
| ACATACAGGTGAGTGAAGGTAACTCAGCTGGACG | 0.0169 |
| GCTGCTAGGTCAGGTTGGACAGCTAACGGGTACG | 0.304 |
| CCTACTGGGCCAAGTTCATTGATCAGTCAAAGCA | 2.89 |
| CCTCGGAGGATAACAGGAGGTCAGAGCTGCCAGA | 1.5 |
| CAAACTAGATCACAGAGGTCAAAGTCCGTGCGTA | 5.7 |
| CCTCGGAAGACAACAGGAGGTCAGAGCTGCCAGA | 1.5 |
| GCTGCTAGGTCAGGTTGGTCAGCCAACGGGTACG | 0.447 |
| TCTAGTTGGTCCAAGGTCACACACTCGAAATGCG | 3.77 |
| GCTGCTAGGTCAACTGATGGTCAGCTATAGCTCG | 1.82 |
| ACAGACAGGTGAGTGAAGGTAACTGAGCTGGACG | -0.202 |

| Sequence | PBM binding z-score |
| --- | --- |
| AGTCAAAGTTCAGGCCGAGGTAACGTAAAGCACG | 3.01 |
| CGTCCAATGTCATAGGAGGTCAGTGAAGACAGAT | 3.45 |
| CCTAGCAGGCCAATCTGGGTCACGCAAGGCTTGA | 1.14 |
| GCTGCTAGGTCAACTGATGGTTAGCTAAAGCTCG | 1.39 |
| ATATGTAGGTTACCTCCGGGTCATTCAGGCTATG | 4.01 |
| ACTTACGGGTCAAAGAGGTTATAGCACGCGTATA | 7.09 |
| CGAACTAGGTCATTGCCAGGACAGTGAATAGTAA | 2.42 |
| ATCTCTAGGTAAAGATAGTTGAGTGAATGCAAAT | 0.375 |
| ACTATTGGTTGAGACGAGGGCAACCGATAGGTTG | 0.873 |
| ATCTCTAGGTAACCAAGTTCTGTGAATGCCGAAC | 0.866 |
| TCATATAGGTAAAAGGTGAAAGACGGTGTGGTAA | 1.57 |
| CTCGAAAGGTCGTGCTCAGGTGATTATACCAAAC | 3.58 |
| ATATGTAGTTTAAGGGTCATTCAGGTTGGTTCGC | 5.34 |
| CCTTACGGGTCAAGGTTATGGCACGGGTGGTACG | 3.53 |
| GCTGCTTGGTCAGGTTGGTCAGCTAACGGGTACG | -0.35 |
| AGTCAAAGTTCAGCTAGGTAACGTAAGATATGCT | 3.03 |
| AGAAGGAGGGCACGCTGAGTTGATAGCAGAGTAG | 1.41 |
| ACGAGCAGGCCAAGTTTGGGTCACTCAAACAAAG | 0.614 |
| TCTTGTAGGTCAGCAGGTTAAGAAAGCTGGCCAA | 3.54 |
| TAGACTAGGTCATGCGGGCCAGTATAGTGTCGGC | 2.46 |
